± gives the standard deviation.

This assay relates to RAW-Dual (murine macrophage reporter line). Nature of the assay: NF-kB reporter (SEAP) activity fold change vs agonist alone; higher = enhanced NF-kB activity. The note with it: modulator concentration 10 µM; agonist: MPLA […]. Summed up:
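RAW-Dual murine macrophage reporter cells were seeded at 50 000 per well in 384-well plates and pre-incubated 1 hour at 37 °C with compound pin-transferred to 10 μM final. After 1 hour, a PRR agonist was added and cells incubated overnight. Supernatant NF-κB (SEAP, QUANTI-Blue, 620 nm absorbance) and IRF (Lucia luciferase, QUANTI-Luc, luminescence) signals were divided by the mean agonist-only control on the same plate to give fold change. Two replicate plates were averaged, with errors by propagation.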
On to `CCCCNCCCCOc1ccc(C)cc1C(C)(C)C`, for which the NF-kB reporter is 1.38 ± 0.048.

`Brc1ccc(-c2cc(-c3ccccc3)nc(N3CCOCC3)n2)cc1`: the NF-kB reporter is 1.12 ± 0.13. Consider `O=C(c1ccc(Cl)cc1)c1ccc(N2CCOCC2)c([N+](=O)[O-])c1`, for which the NF-kB reporter came out at 0.735 ± 0.044.

Take `CC1CCN(c2nccnc2Oc2ccc(C(=O)N3CCN(c4ccc(F)cc4)CC3)cc2)CC1`: the NF-kB reporter was found to be 0.709 ± 0.047. Regarding `Oc1c2c(nc3cc(-c4ccc(Br)cc4)nn13)CCS2`, the NF-kB reporter was 0.857 ± 0.082.

With `Cc1nn2c(=O)c(Cc3ccccc3)c(C)[nH]c2c1-c1ccccc1`, the NF-kB reporter stood at 1.06 ± 0.11. Turning to `CNCCC[C@]12CC[C@H](c3ccccc31)c1ccccc12` [Prestw-346], the NF-kB reporter turned out to be 0.93 ± 0.095. The same measure for `CC(N)c1ccc(Nc2ncc3cc(-c4ccncc4)ccc3n2)cc1.Cl.Cl.Cl` (stereo not given): 2.73 ± 0.16; for `CCOc1ccc(S(=O)(=O)NC(C)(C)C)cc1C`: 1.13 ± 0.12. The same measure for `Cc1oncc1C(=O)Nc1ccc(C(F)(F)F)cc1`: 1.09 ± 0.071; for `O=C(O)c1ccccc1`: 0.974 ± 0.089; for `CC(C)(C)C(O)/C=C/c1ccc2c(c1)OCO2` (stereo not given): 1.03 ± 0.055.

Regarding `COc1cccc(S(=O)(=O)NCc2sc(-c3ccccc3)nc2C)c1`, the NF-kB reporter amounted to 0.901 ± 0.045. As for `CCOC(=O)c1cc(-c2ccccc2)sc1NC(=O)C(C)(C)C`, the NF-kB reporter was determined as 1.2 ± 0.17. The same measure for `CC(C)(O)C#Cc1ccccn1`: 0.909 ± 0.072; for `COc1ccc(CC(C)N2CCN(c3cccc(C)c3C)CC2)cc1OC` (stereo not given): 1.03 ± 0.08.

For the molecule `C[C@]1(O)C[C@@H](c2nc(-c3ccc4ccc(-c5ccccc5)nc4c3)c3c(N)nccn32)C1`, the NF-kB reporter stood at 0.899 ± 0.08. `Cc1ccc(C2=NN3C(=N)C(=Cc4c[nH]c5ccccc45)C(=O)N=C3S2)cc1`: the NF-kB reporter amounted to 0.932 ± 0.058. For `CN1CCN(C2=C(Cl)C(=O)N(c3cccc(Cl)c3)C2=O)CC1`, the NF-kB reporter is 1.01 ± 0.03. For `CC1CCc2nc(NC(=O)C3CCCN3S(C)(=O)=O)sc2C1` (stereo not given) the value was 1.08 ± 0.057; for `C=CCn1c(SCC(=O)NCCN2CCOCC2)nc2sc3c(c2c1=O)CCC3`, 0.852 ± 0.068. Consider `CC1(C)CC(NC(=O)c2cccnc2-c2nc3ccccc3s2)CC(C)(C)N1`, for which the NF-kB reporter came to 0.948 ± 0.19. For `CC(C)(C)C(=O)NCc1cccnc1-c1cccnc1`, the NF-kB reporter is 0.892 ± 0.047.

As for `COc1cc2c(cc1OC)C(=S)NC1(CCCC1)C2`, the NF-kB reporter is 0.941 ± 0.1. For `COC(=O)c1ccccc1NC(=O)CCc1ccc(Oc2cc([N+](=O)[O-])cc([N+](=O)[O-])c2)cc1` the value was 1.13 ± 0.072; for `CC(O)(CNC(=O)NCc1ccc(F)cc1)c1ccc(-c2ccccc2)cc1` (stereo not given), 0.873 ± 0.077. For `CCn1c2ccccc2c2cc(CNCCc3ccc(OC)cc3)ccc21` the value was 1.24 ± 0.1; for `CN(C)c1nc(CNS(C)(=O)=O)nc(N2CCCCC2)n1`, 1.03 ± 0.044.

For the molecule `O=C(NCCC(CCO)c1ccccc1)c1cccc(Br)c1` (stereo not given), the NF-kB reporter was 0.988 ± 0.053.

On to `CCn1c(C=Nn2cnnc2)nc2ccccc21`, for which the NF-kB reporter was found to be 0.943 ± 0.036. For `COc1c(O)cc(O)cc1O` the value was 1.1 ± 0.047; for `O=C(NN=Cc1c(O)ccc2ccccc12)c1ccncc1`, 1.48 ± 0.052. The same measure for `COc1cc(C=NN2C(=O)c3cccc4cccc(c34)C2=O)cc(Br)c1OC`: 0.967 ± 0.062; for `CC(=O)OCCN(CCOC(C)=O)c1c(C)[nH]c(=O)[nH]c1=O`: 0.994 ± 0.089; for `CC(C)C(=O)c1c(C(C)C)nn2ccccc12`: 1.21 ± 0.032. With `Cn1c(=O)cc(N2CCC[C@@H](N)C2)n(Cc2cc(F)ccc2C#N)c1=O`, the NF-kB reporter was 1.02 ± 0.044.

As to `Cc1onc(-c2ccccc2)c1-c1ccc(S(N)(=O)=O)cc1`, the NF-kB reporter worked out at 1.25 ± 0.3.

On to `CC(C)(C(=O)O)c1ccc(C(O)CCCN2CCC(C(O)(c3ccccc3)c3ccccc3)CC2)cc1.Cl` (stereo not given), for which the NF-kB reporter stood at 1.01 ± 0.067.

Consider `COc1cccc(N2C(=O)CN(Cc3ccccc3)C3CS(=O)(=O)CC32)c1` (stereo not given), for which the NF-kB reporter stood at 1.49 ± 0.093. Consider `c1ccc(CCn2c(COc3ccccc3)nc3ccccc32)cc1`, for which the NF-kB reporter was 1.16 ± 0.16.

The values are drawn from the supplement of paper PMC10646978.
